From PubChem BioAssay AID1578 (Sanford-Burnham Center for Chemical Genomics, 2009)
Screen size: about 290,000 compounds; about 3,000 (1%) were called active. Shown is part of a subset that was picked to be rich in actives. Unmarked numbers belong to inactive results. Cut-off read from the data, not from the text of the source: active = inhibition mostly above about 36% (no sharp cut-off); inactive = mostly below about 34%.

Assay: inhibition of NOD1-driven NF-kB reporter – cell-based, luminescence, uHTS, primary screen (AID 1578);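 note: HEK-293T reporter cells stimulated with the NOD1 agonist gamma-tri-DAP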
Details: NOD1-driven NF-kB luciferase reporter cells, at 4 µM, active compounds read high

Compound | inhibition
C=CCNC(=O)COc1ccc(Oc2ccccc2)cc1 | 52.1% (active)
CC(C)(C)c1ccc(C(=O)N/N=C/c2cccc(Cl)c2)cc1 | 72.3% (active)
COc1ccc(C2(O)CCN(C(=O)NC3CCCCC3)CC2)cc1 | -14.2%
NS(=O)(=O)c1ccc(CNC(=S)NCc2ccc(F)cc2)cc1 | 14.6%
Cc1cccc(C)c1NS(=O)(=O)c1ccc2c(c1)C(=O)c1ccccc1C2=O | -19.6%
CCN1CCN(c2nc3c(c(=O)n(C)c(=O)n3C)n2Cc2cccc3ccccc23)CC1 | -7.8%
Cc1c(CCO)c(=O)n2c([nH]c3ccccc32)c1C#N | 1.6%
CN(c1ccccc1)S(=O)(=O)c1ccc(Cl)c(C(=O)Nc2nc3ccccc3[nH]2)c1 | 3.8%
Cc1nn(CC(=O)N2CCN(C)CC2)c(=O)c2c1sc1ccccc12 | -7.7%
O=C(Cc1n[nH]c(=O)[nH]c1=O)N/N=C/c1c(O)ccc2ccccc12 | -32.5%
CC(C)CCNC(=O)c1ccc2c(SCC(=O)O)c3c(nc2c1)CCC3 | 0.8%
NC(=NCCCCCCN=C(N)/N=C(\N)Nc1ccc(Cl)cc1)/N=C(\N)Nc1ccc(Cl)cc1 | 46.6% (active)
Cc1cccnc1NC(=O)c1cccc(S(=O)(=O)N2CCCc3ccccc32)c1 | -13%
CC(C)c1ccccc1NC(=O)COC(=O)c1cccnc1 | -18.3%
O=C(CSc1nnnn1-c1ccc2c(c1)OCCO2)Nc1nc2c(s1)CCCC2 | 58.5% (active)
Cc1cc(C)n2nc(C(=O)Nc3c(C)nn(Cc4ccc(F)cc4)c3C)cc2n1 | -36.9%
CCCCCCc1cc2cc(C(=O)Nc3cccc(OC)c3)c(=O)oc2cc1O | 59.9%
O=C(CNc1ccccc1)N/N=C/c1ccc([N+](=O)[O-])o1 | 35%
O=C(NC1CCCCC1)c1ccc(S(=O)(=O)c2ccccc2)cc1 | 18%
CC(=O)/C(C#N)=C1\NC(=O)C(Cc2ccc(C)c(Cl)c2)S1 (stereo not drawn) | 26.5%
O=c1oc2ccccc2cc1-c1cn2cccnc2n1 | -55.7%
Cc1cccc2c(=O)c(C(=O)NCCc3ccccc3)c[nH]c12 | -28.3%
COC1=C(OC)C(=O)C(CCCCCCCCCCO)=C(C)C1=O | 87.7% (active)
CCCNC(=O)c1n[nH]c(=O)c2ccccc12 | -12.4%

Compound | inhibition
Nc1nonc1C(=O)N/N=C/c1ccc(Br)o1 | -6%
Cc1ccc(S(=O)(=O)NC(C)(C)CSc2nnc(Nc3ccccc3)s2)cc1 | 64.7% (active)
COc1ccc(C2CC(c3cccs3)=NN2c2nc(-c3ccccc3)cs2)cc1OC (stereo not drawn) | -16.1%
C=CC(=O)NC(C)(C)Cc1ccccc1 | 1.5%
O=C(CN1C(=O)NC2(CCCCCCC2)C1=O)NC1CCCc2ccccc21 (stereo not drawn) | -29.3%
Cc1nc(N2CCN(S(=O)(=O)c3ccc(Br)cc3)CC2)c2c(C)c(C)sc2n1 | 3.7%
CCC(CC)c1nnc(NC(=O)c2cccc(S(=O)(=O)N3CCc4ccccc43)c2)s1 | 56.8%
C(=C1/CCCC2=C1Nc1ncnn1C2c1ccccc1)/c1ccccc1 (stereo not drawn) | 3.1%
COCc1cc(=O)[nH]c(=S)[nH]1 | -3.8%
Cc1ccc(C(C)C)c(OCCNC(=O)c2cncc(Br)c2)c1 | 16.6%
CC(=O)OC[C@H]1O[C@@H](O/N=C(\C)CCN2CCCCc3nc(C)c(C)cc32)[C@H](OC(C)=O)[C@@H](OC(C)=O)[C@@H]1OC(C)=O | -2.5%
Cc1noc(C)c1CSc1cc(C)c2ccccc2n1 | -32.2%
O=S(=O)(CCSc1nc2ccccc2s1)c1nc2ccccc2s1 | 99% (active)
CSc1cccc(NC(=O)C(=O)NCc2ccccc2)c1 | -4.7%
O=C(O)/C=C/c1cccnc1 | -4.2%
CC(C)[C@@H]1COC(c2cccc(C3=N[C@H](C(C)C)CO3)c2)=N1 | -29%
COc1cc(Br)cc(/C=C/c2ccc3cccc(O)c3n2)c1OC | 23%
COc1ccc(CNC(=O)c2ccc(CS(=O)(=O)Cc3ccccc3F)o2)cc1 | 6%
Cc1ccc(C(=O)N2CCN=C2SCc2ccc([N+](=O)[O-])cc2)cc1 | 35.5%
Cc1ccc(S(=O)(=O)c2nc(S(C)(=O)=O)sc2N2CCCCC2C)cc1 (stereo not drawn) | 55.1% (active)
COc1ccc(N=Cc2cc(Cc3ccccc3Cl)cc([N+](=O)[O-])c2O)cc1OC | 62.4% (active)
C=CCn1c(C)cc(C2=NNC(=Nc3ccc(C)cc3)SC2)c1C | -66.7%
Cc1ccc(NCC(=O)N/N=C/c2cc3ccccc3nc2Cl)cc1 | -21.8%
COc1ccccc1-c1nc(C#N)c(N2CCN(Cc3ccccc3)CC2)o1 | 13.8%
